According to PubChem BioAssay:
Active and inactive are the calls of the source. Unless noted, no rule for the calls is given here.

Assays:
[1] = A549 cell viability effects, profiling panel, calcein-AM fluorescence, 48 h, basal (AID 1162); conditions: higher = more signal; also: test concentration not given here
[2] = adipocyte viability effects, profiling panel, cell-based, 3T3-L1 adipocytes, calcein-AM fluorescence, 48 h, basal (AID 1163); conditions: 3T3-L1 adipocytes viability, higher = more signal; also: test concentration not given here
[3] = HepG2 cell viability effects, profiling panel, calcein-AM fluorescence, 48 h, basal (AID 1164); conditions: higher = more signal; also: test concentration not given here
[4] = MM1S cell viability effects, profiling panel, calcein-AM fluorescence, 48 h, basal (AID 1165); conditions: higher = more signal;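 also: viability of MM1S multiple myeloma cells under basal unstimulated conditions; test concentration not given here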
[5] = basal RPMI8226 viability, no added stimulus, profiling panel, cell-based, calcein-AM fluorescence, 48 h, PK04 Diversity Set (AID 1166); conditions: RPMI8226 myeloma viability, higher = more signal;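 also: cells grown under basal conditions without added stimulus; test concentration not given here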
[6] = basal HepG2 mitochondrial membrane potential changes, profiling panel, cell-based, JC-1 fluorescence, 24 h, 100 nL compound (AID 1167); conditions: higher = more signal; also: test concentration not given here
[7] = basal 3T3-L1 adipocyte mitochondrial potential changes, profiling panel, cell-based, JC-1 fluorescence, 3T3-L1 adipocytes, 24 h, 100 nL compound (AID 1168); conditions: JC-1 mitochondrial fluorescence, higher = more signal, called active from +8 up or from −8 down; also: test concentration not given here
[8] = basal RPMI8226 mitochondrial membrane potential changes, profiling panel, cell-based, JC-1 fluorescence, 24 h, 100 nL compound (AID 1169); conditions: RPMI8226 myeloma, JC-1 mitochondrial potential fluorescence, higher = more signal; also: test concentration not given here
[9] = basal MM1S mitochondrial membrane potential changes, profiling panel, cell-based, JC-1 fluorescence, 24 h, 100 nL compound (AID 1170); conditions: higher = more signal; also: test concentration not given here
[10] = A549 lung cancer cell viability effects, profiling panel, resazurin fluorescence, 24 h, PK04 Diversity Set (AID 1171); conditions: higher = more signal, called active from +8 up or from −8 down; also: test concentration not given here
[11] = HepG2 liver cancer cell viability effects, profiling panel, resazurin fluorescence, 24 h, PK04 Diversity Set (AID 1172); conditions: higher = more signal; also: test concentration not given here
[12] = basal S. cerevisiae growth modulation, no modifier, primary screen, OD600, strain BY4716, 24 h, basal condition (AID 1173); conditions: OD600, 24 h, higher = more signal, called active from +8 up or from −8 down
[13] = MM1S myeloma cell viability, profiling panel, resazurin fluorescence, basal, 24 h, PK04 Diversity Set (AID 1174); conditions: higher = more signal, called active from +8 up or from −8 down;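 also: MM1S multiple myeloma cell line; test concentration not given here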
[14] = biological target: Dihydroorotate dehydrogenase (quinone), mitochondrial (Plasmodium falciparum (isolate 3D7)) (UniProt Q08210); assay: PfDHODH enzyme inhibitors, primary screen, biochemical, C-terminal His tag, absorbance 600 nm (AID 1175); conditions: DCIP absorbance 600 nm, higher = more signal, called active from +8 up or from −8 down;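 also: recombinant parasite enzyme with a five histidine tag at its C terminus; test concentration not given here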
[15] = P. aeruginosa biofilm formation inhibitors, primary screen, strain PAO1, LB-PBS medium, absorbance 600 nm (AID 1176); also: test concentration not given here; conditions: P. aeruginosa PAO1 growth/biofilm, A600, 12 h; higher = more signal
[16] = S. cerevisiae RM11-1a growth modifiers, primary screen, strain RM11-1a, OD600, basal, 24 h (AID 1177); conditions: OD600, 24 h, higher = more signal, called active from +8 up or from −8 down;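 also: cultures grown under basal conditions with no added stressor; test concentration not given here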
[17] = E. coli acrAB mutant growth effects, primary screen, E. coli filamentation inducers, strain DRC39, OD650, 24 h (AID 1178); conditions: higher = more signal, called active from +8 up or from −8 down;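 also: growth measured as culture turbidity by optical density at 650 nm; test concentration not given here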
[18] = E. coli acrAB mutant growth effects, primary screen, E. coli filamentation inducers, strain DRC39, OD650, 48 h (AID 1179);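 also: screen aims at cell division blockers that make cells filament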; conditions: E. coli DRC39 delta-acrAB growth, higher = more signal, called active from +8 up or from −8 down
[19] = RPMI8226 myeloma cell viability, profiling panel, resazurin fluorescence, basal, 24 h, PK04 Diversity Set (AID 1180); conditions: higher = more signal;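 also: RPMI8826 multiple myeloma cell line at 5000 cells per well; test concentration not given here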
[20] = biological target: E3 ubiquitin-protein ligase XIAP (Homo sapiens) (UniProt P98170); assay: XIAP binders, primary screen, biophysical, small-molecule microarray, fluorescence 635 nm (AID 1181); conditions: small-molecule microarray binding, higher = more signal;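 also: score merges 667 nm emission and signal to noise over triplicate slides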
Sequence of E3 ubiquitin-protein ligase XIAP (Homo sapiens) (P98170 whole entry, looked up): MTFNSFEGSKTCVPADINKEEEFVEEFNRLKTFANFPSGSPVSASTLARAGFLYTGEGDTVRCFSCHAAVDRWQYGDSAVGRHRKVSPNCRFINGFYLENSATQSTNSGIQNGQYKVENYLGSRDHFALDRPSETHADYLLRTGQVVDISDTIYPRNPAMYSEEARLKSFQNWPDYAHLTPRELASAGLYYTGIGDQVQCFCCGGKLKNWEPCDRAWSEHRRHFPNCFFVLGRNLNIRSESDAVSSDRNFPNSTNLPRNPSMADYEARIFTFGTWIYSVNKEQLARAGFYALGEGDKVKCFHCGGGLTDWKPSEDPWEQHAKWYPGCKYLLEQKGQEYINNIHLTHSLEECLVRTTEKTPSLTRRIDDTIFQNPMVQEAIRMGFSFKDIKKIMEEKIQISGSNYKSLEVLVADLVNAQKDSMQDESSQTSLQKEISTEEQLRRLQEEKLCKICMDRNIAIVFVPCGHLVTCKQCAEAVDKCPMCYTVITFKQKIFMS

Sequence of Dihydroorotate dehydrogenase (quinone), mitochondrial (Plasmodium falciparum (isolate 3D7)) (Q08210 whole entry, looked up): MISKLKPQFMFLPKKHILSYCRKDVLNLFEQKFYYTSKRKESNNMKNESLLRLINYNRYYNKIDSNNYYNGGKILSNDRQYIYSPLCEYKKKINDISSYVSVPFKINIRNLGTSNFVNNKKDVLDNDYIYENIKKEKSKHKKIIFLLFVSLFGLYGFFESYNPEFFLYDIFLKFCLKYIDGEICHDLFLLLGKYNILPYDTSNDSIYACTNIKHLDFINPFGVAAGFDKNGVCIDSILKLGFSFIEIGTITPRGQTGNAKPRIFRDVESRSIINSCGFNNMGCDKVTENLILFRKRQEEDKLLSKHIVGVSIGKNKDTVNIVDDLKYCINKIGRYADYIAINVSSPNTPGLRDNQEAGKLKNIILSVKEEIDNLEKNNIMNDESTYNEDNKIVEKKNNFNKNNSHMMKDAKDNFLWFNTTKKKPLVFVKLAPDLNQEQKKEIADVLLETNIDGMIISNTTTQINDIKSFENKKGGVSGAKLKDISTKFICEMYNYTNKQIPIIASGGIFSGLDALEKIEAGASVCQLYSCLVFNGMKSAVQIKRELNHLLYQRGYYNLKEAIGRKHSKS

Row | SMILES | z-score [1] | z-score [2] | z-score [3] | z-score [4] | z-score [5] | z-score [6] | z-score [7] | z-score [8] | z-score [9] | z-score [10] | z-score [11] | z-score [12] | z-score [13] | composite z-score [14] | z-score [15] | z-score [16] | z-score [17] | z-score [18] | z-score [19] | composite z-score [20]
1 | O=C1C2C=CC(C(O)C3CC=CCC3)N(n3cnnc3)C2C(=O)N1Cc1ccccc1 (stereo not given) | -0.563 | -0.801 | 0.253 | -0.379 | -0.255 | -0.937 | -0.132 (inactive) | 0.46 | -0.109 | -0.62 (inactive) | -0.854 | 0.0086 (inactive) | -1.16 (inactive) | -0.071 (inactive) | 0.216 (inactive) | -0.363 (inactive) | -1.59 (inactive) | -1.35 (inactive) | -1.45 | 0.38
2 | COCCOC(=O)N1C(=O)[C@@]2(c3cc(C#CC4(O)CCCCCC4)ccc31)[C@H](c1ccc(O)cc1)N1[C@H](c3ccccc3)[C@H](c3ccccc3)OC(=O)[C@H]1[C@@H]2C(=O)N1CCc2cc(OC)c(OC)cc2C1 | -0.742 | 0.0633 | -0.592 | -0.435 | -0.165 | -0.206 | -0.947 (inactive) | 0.83 | -0.494 | 1.65 (inactive) | 2.14 | -0.169 (inactive) | 0.493 (inactive) | -0.102 (inactive) | -0.0242 (inactive) | -0.592 (inactive) | 0.351 (inactive) | -0.8 (inactive) | 0.0494 | -0.313
3 | COc1ccc(C#Cc2ccc3c(c2)[C@]2(C(=O)N3)[C@H](C(=O)N3CCN(c4ncccn4)CC3)[C@H]3C(=O)O[C@H](c4ccccc4)[C@H](c4ccccc4)N3[C@@H]2c2ccc(O)cc2)cc1 | -0.125 | 0.583 | 0.804 | -0.156 | -0.404 | -1.11 | 1.08 (inactive) | -0.899 | -0.427 | -0.164 (inactive) | -0.795 | 0.21 (inactive) | 0.0492 (inactive) | -3.34 (inactive) | 0.999 (inactive) | 0.881 (inactive) | -0.423 (inactive) | 0.182 (inactive) | 0.225 | -0.0149
4 | O=C(NCC(O)CO)[C@]1(CCS(=O)(=O)c2ccccc2)N=C(c2ccc(OCCCO)cc2)O[C@@H]1c1ccccc1 (stereo not given in full) | -0.206 | -0.13 | -0.635 | -0.37 | -0.33 | 0.22 | -1.3 (inactive) | -0.213 | -0.824 | 0.562 (inactive) | -0.015 | 0.53 (inactive) | -0.57 (inactive) | -0.162 (inactive) | 0.193 (inactive) | -0.702 (inactive) | -0.0686 (inactive) | -0.276 (inactive) | 0.0882 | -0.0203
5 | O=S(=O)(NCCCO)c1ccc(Br)cc1 | 0.819 | -0.307 | 0.492 | 0.704 | 1.24 | 0.76 | 0.371 (inactive) | 0.514 | -0.722 | -0.285 (inactive) | 0.304 | -0.476 (inactive) | 0.261 (inactive) | -1.62 (inactive) | -0.236 (inactive) | -0.482 (inactive) | 1.68 (inactive) | 2.3 (inactive) | 0.461 | 0.0441
6 | CCCC[C@H]1OB(O)C[C@H]2C1=C(C)Cn1c(=O)n(-c3ccccc3)c(=O)n12 | 0.673 | 0.465 | 0.173 | -0.337 | -0.108 | 0.546 | 0.299 (inactive) | -0.903 | -0.503 | 0.0548 (inactive) | 0.916 | 0.422 (inactive) | -0.441 (inactive) | -0.0299 (inactive) | -0.638 (inactive) | 0.218 (inactive) | -0.13 (inactive) | -0.605 (inactive) | 0.191 | -0.0599
7 | Cc1ccc(N2C(=O)c3ccccc3[C@@H](C(=O)NC(C)C)[C@@H]2c2ccc(CO)cc2)nc1 | -0.749 | -0.0953 | -0.617 | 0.385 | -0.526 | 0.199 | -0.286 (inactive) | 0.918 | -0.67 | 2.16 (inactive) | 1.48 | -1.69 (inactive) | 1.09 (inactive) | -0.309 (inactive) | 0.69 (inactive) | -0.434 (inactive) | 0.282 (inactive) | 0.375 (inactive) | 1.17 | 0.147
8 | C=CCN1C(=O)[C@]2(COC(c3ccc(OCCCO)cc3)=N2)Cc2ccccc21 | 0.78 | 1.94 | 0.641 | -1.22 | -0.326 | 0.53 | 0.625 (inactive) | -0.808 | -0.599 | -0.183 (inactive) | 0.653 | -1.8 (inactive) | -0.99 (inactive) | -1.5 (inactive) | 0.286 (inactive) | -0.675 (inactive) | 0.695 (inactive) | 1.54 (inactive) | -0.126 | 0.0933
